Results: PubChem BioAssay (Tox21)
Inconclusive results are not listed. Calls of active or inactive are those of the source. Unless noted, calls come from the whole dose curve.

How the values were obtained:
[1] = qHTS assay to identify small molecule antagonists of the estrogen related receptor signaling pathway with the pleiotropic PPARgamma coactivator (PGC) from Tox21 10K library - cell viability counter screen (AID 1224840; active = well fitted cell-killing curve with a large enough effect in the repeat runs, not every such curve was filed as active; note: nearly all actives have a fitted effect of over 40% in size); conditions: PGC/ERR reporter cells viability, CellTiter-Fluor, 17.5 h; series mostly up to 92.4 µM
How it was run: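 PGC/ERR cells were seeded at 2,000 cells/well and left 6 hours at 37 C/5% CO2 before pin-tool addition of compounds in DMSO. After 17.5 hours at 37 C, CellTiter-Fluor was added and fluorescence read 30 minutes later.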

[2] = target: Thyrotropin receptor (Homo sapiens) (UniProt P16473); assay: qHTS assay to identify small molecule agonists of the thyroid stimulating hormone receptor (TSHR) signaling pathway (AID 1224843); conditions: TSHR-HEK293 cells, cAMP HTRF, agonist mode, 30 min; series mostly up to 92.4 µM; note: nearly all actives have a fitted effect of over 45% in size
Chain of Thyrotropin receptor (Homo sapiens) (P16473 whole entry, looked up): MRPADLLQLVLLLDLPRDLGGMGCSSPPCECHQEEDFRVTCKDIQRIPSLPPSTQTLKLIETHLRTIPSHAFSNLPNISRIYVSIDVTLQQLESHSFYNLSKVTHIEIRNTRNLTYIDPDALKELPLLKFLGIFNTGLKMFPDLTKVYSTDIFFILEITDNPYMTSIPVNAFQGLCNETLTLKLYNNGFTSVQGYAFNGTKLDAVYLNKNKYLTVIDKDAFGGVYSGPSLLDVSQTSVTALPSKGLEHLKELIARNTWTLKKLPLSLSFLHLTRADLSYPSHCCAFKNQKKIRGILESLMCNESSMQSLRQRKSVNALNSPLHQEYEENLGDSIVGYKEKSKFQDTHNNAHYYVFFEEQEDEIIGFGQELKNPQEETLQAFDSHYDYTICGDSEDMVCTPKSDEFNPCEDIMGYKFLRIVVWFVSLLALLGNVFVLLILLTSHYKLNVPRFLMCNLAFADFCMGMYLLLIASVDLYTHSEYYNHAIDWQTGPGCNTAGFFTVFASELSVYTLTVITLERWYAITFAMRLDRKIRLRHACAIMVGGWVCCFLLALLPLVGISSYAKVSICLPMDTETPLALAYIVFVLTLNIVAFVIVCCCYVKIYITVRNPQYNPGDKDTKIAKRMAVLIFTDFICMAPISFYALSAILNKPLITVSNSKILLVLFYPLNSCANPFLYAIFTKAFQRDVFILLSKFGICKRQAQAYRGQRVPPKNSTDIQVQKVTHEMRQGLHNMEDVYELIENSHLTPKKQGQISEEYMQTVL
How it was run: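 TSHR-HEK293 cells in agonist mode, 30 min room-temperature step, then cAMP measured by competitive HTRF (cAMP-d2 with anti-cAMP cryptate) after 1 h at room temperature. Tested at 15 concentrations in triplicate.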

[3] = qHTS assay to identify small molecule agonists of the hypoxia (HIF-1) signaling pathway - cell viability counter screen (AID 1224844); conditions: HRE-bla ME-180 viability, CellTiter-Glo luminescence, 17 h; series mostly up to 76.8 µM; note: nearly all actives have a fitted effect of over 50% in size
How it was run: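 HRE-bla ME-180 cells in medium with 0.5% dialyzed FBS were preincubated 5 hrs at 37C, exposed to compounds for 17 hrs, then viability was read as CellTiter-Glo luminescence after 30 min at room temperature, in the reporter wells.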

[4] = qHTS assay to identify small molecule agonists of H2AX (AID 1224845; active = well fitted activation curve with a large enough effect in the signal ratio in the repeat runs, not every such curve was filed as active; the % refers to the signal ratio); conditions: CHO-K1 phospho-H2AX Ser139 HTRF, 3 h; series mostly up to 154 µM
How it was run: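 Wild-type CHO-K1 cells, plated overnight, exposed 3hr at 37C to 15 concentrations (0.76% DMSO final). Lysed, then HTRF anti-pH2AX (S139) cryptate and anti-H2AX-d2 antibodies, 24 hr room temperature; 665/620 nm emission read.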

[5] = qHTS assay to identify small molecule agonists of the hypoxia (HIF-1) signaling pathway (AID 1224846; active = well fitted activation curve with a large enough effect in the signal ratio in the repeat runs, not every such curve was filed as active; the % refers to the signal ratio); conditions: HRE-bla ME-180 cells, beta-lactamase ratio, 17 h; series mostly up to 76.8 µM
How it was run: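 HRE-bla ME-180 cells (beta-lactamase reporter under hypoxia response element) were plated at 2,000 cells/well in medium with 0.5% dialyzed FBS, rested 5 hrs, then given compounds in DMSO for 17 hrs at 37C, 5% CO2. Reporter induction was read with CCF4-AM FRET substrate.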

[6] = qHTS assay to identify small molecule agonists of H2AX - cell viability counter screen (AID 1224847); conditions: CHO-K1 viability, CellTiter-Glo luminescence, 3 h; series mostly up to 154 µM; note: top concentration of the series differs between compounds; nearly all actives have a fitted effect of over 30% in size
How it was run: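 Viability of CHO-K1 (wild type) cells after 3 hr compound exposure was measured by CellTiter-Glo luminescence.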
% is set by controls: 0 for no effect and ±100 for the full control effect.

Cc1nc2ccc(Cl)cc2[nH]1
inactive: outcome [1] | Potency [2] | outcome [3] | outcome [4] | outcome [5] | outcome [6]

CCCCCC(=O)CC
inactive: outcome [1] | Potency [2] | outcome [3] | outcome [4] | outcome [5] | outcome [6]

CCNC(=O)C(C)OC(=O)Nc1ccccc1 (stereo not drawn)
inactive: outcome [1] | Potency [2] | outcome [3] | outcome [4] | outcome [5] | outcome [6]

CC(C)(O)CCCC1=CCC(C=O)CC1 (stereo not drawn)
inactive: outcome [1] | Potency [2] | outcome [3] | outcome [4] | outcome [5] | outcome [6]

COc1cc(S(N)(=O)=O)cc(C(=O)O)c1OC
inactive: outcome [1] | Potency [2] | outcome [3] | outcome [4] | outcome [5] | outcome [6]

CCOC(=O)[C@H](CCc1ccccc1)N[C@H]1CS[C@H](c2cccs2)CN(CC(=O)O)C1=O
inactive: outcome [1] | Potency [2] | outcome [3] | outcome [4] | outcome [5] | outcome [6]

CCCCCCCCS(=O)(=O)O
inactive: outcome [1] | Potency [2] | outcome [3] | outcome [4] | outcome [5] | outcome [6]

CC(C)C(C)C
inactive: outcome [1] | Potency [2] | outcome [3] | outcome [4] | outcome [5] | outcome [6]

O=C(OOC(=O)c1ccccc1)c1ccccc1
inactive: outcome [1] | Potency [2] | outcome [3] | outcome [4] | outcome [5] | outcome [6]

C=CC(=O)OCC[N+](C)(C)C
inactive: outcome [1] | Potency [2] | outcome [3] | outcome [4] | outcome [5] | outcome [6]

CC(O)C(CO)C(C)O (stereo not drawn)
inactive: outcome [1] | Potency [2] | outcome [3] | outcome [4] | outcome [5] | outcome [6]

CSC(=O)c1cccc2nnsc12
inactive: outcome [1] | Potency [2] | outcome [3] | outcome [4] | outcome [5] | outcome [6]

CCCCCCCCCCCCCCCCN(C)C
inactive: viability change, negative = cytotoxic [1] 6.95% [at 8.39 µM] | activation [2] -17.9% [at 8.39 µM] | activity change, negative = cytotoxicity [3] -5.55% [at 6.97 µM] | activation (H2AX phosphorylation) [4] 1.56% [at 14 µM] | activation [5] -0.212% [at 7.01 µM] | activity change, negative = cytotoxicity [6] -3.36% [at 14 µM]

CNC(C)=O
inactive: outcome [1] | Potency [2] | outcome [3] | outcome [4] | outcome [5] | outcome [6]

c1cc2ccc3ccc4ccc5cccc6c(c1)c2c3c4c56
inactive: viability change, negative = cytotoxic [1] -0.219% [at 3.27 µM] | activation [2] 11.3% [at 3.27 µM] | activity change, negative = cytotoxicity [3] -14.1% [at 2.72 µM] | activation (H2AX phosphorylation) [4] -2.49% [at 5.45 µM] | activation [5] 6.16% [at 2.67 µM] | activity change, negative = cytotoxicity [6] 0.956% [at 5.43 µM]

OCCC(F)(F)C(F)(F)C(F)(F)C(F)(F)C(F)(F)C(F)(F)F
inactive: outcome [1] | Potency [2] | outcome [3] | outcome [4] | outcome [5] | outcome [6]

COC(=O)c1ccc(C(=O)O)cc1
inactive: outcome [1] | Potency [2] | outcome [3] | outcome [4] | outcome [5] | outcome [6]

Cc1cc(=O)oc2cc(O[C@@H]3SC[C@@H](O)[C@H](O)[C@H]3O)ccc12
inactive: outcome [1] | Potency [2] | outcome [3] | outcome [4] | outcome [5] | outcome [6]

O=Cc1ccc(C(=O)O)cc1
inactive: outcome [1] | Potency [2] | outcome [3] | outcome [4] | outcome [5] | outcome [6]

Cc1cc(N)no1
inactive: outcome [1] | Potency [2] | outcome [3] | outcome [4] | outcome [5] | outcome [6]

Cc1cc(C)c(N)c(Cl)c1
inactive: outcome [1] | Potency [2] | outcome [3] | outcome [4] | outcome [5] | outcome [6]

CN(C)CCCN(C)C
inactive: viability change, negative = cytotoxic [1] 4.04% [at 8.39 µM] | activation [2] -10.3% [at 8.39 µM] | activity change, negative = cytotoxicity [3] 11.5% [at 6.97 µM] | activation (H2AX phosphorylation) [4] 0.536% [at 14 µM] | activation [5] -0.634% [at 7.01 µM] | activity change, negative = cytotoxicity [6] 0.19% [at 14 µM]

CCCCNCC
inactive: outcome [1] | Potency [2] | outcome [3] | outcome [4] | outcome [5] | outcome [6]

CCc1ncc(C)[nH]1
inactive: outcome [1] | Potency [2] | outcome [3] | outcome [4] | outcome [5] | outcome [6]

CC(=O)Oc1ccc(C(C)=O)cc1
inactive: outcome [1] | Potency [2] | outcome [3] | outcome [4] | outcome [5] | outcome [6]

COC(=O)c1cc(Cl)c(NC(C)=O)cc1OC
inactive: outcome [1] | Potency [2] | outcome [3] | outcome [4] | outcome [5] | outcome [6]

CC(C)(C)OC(=O)c1ccccc1C(=O)O
inactive: outcome [1] | Potency [2] | outcome [3] | outcome [4] | outcome [5] | outcome [6]

CC(C)(C)c1ccc(C(=O)CCCCl)cc1
inactive: outcome [1] | Potency [2] | outcome [3] | outcome [4] | outcome [5] | outcome [6]

O=C1c2ccccc2C(=O)N1CO
inactive: outcome [1] | Potency [2] | outcome [3] | outcome [4] | outcome [5] | outcome [6]

COC(=O)c1ccc(NC(C)=O)cc1OC
inactive: outcome [1] | Potency [2] | outcome [3] | outcome [4] | outcome [5] | outcome [6]

CCN(CC)CC(=O)Oc1ccc(NC(C)=O)cc1
inactive: outcome [1] | Potency [2] | outcome [3] | outcome [4] | outcome [5] | outcome [6]

CCCCCCCCCCCCCC(=O)OCC
inactive: outcome [1] | Potency [2] | outcome [3] | outcome [4] | outcome [5] | outcome [6]

NC[C@H]1O[C@H](O[C@H]2[C@H](O)[C@@H](O[C@H]3O[C@H](CO)[C@@H](O)[C@H](N)[C@H]3O)[C@H](N)C[C@@H]2N)[C@H](N)[C@@H](O)[C@@H]1O
inactive: viability change, negative = cytotoxic [1] 1.41% [at 19 µM] | activation [2] -7.89% [at 19 µM] | activity change, negative = cytotoxicity [3] 6.36% [at 15.8 µM] | activation (H2AX phosphorylation) [4] -4.26% [at 31.6 µM] | activation [5] -0.993% [at 15.8 µM] | activity change, negative = cytotoxicity [6] -0.161% [at 31.6 µM]

Cc1ccc(NC(N)=O)cc1
inactive: outcome [1] | Potency [2] | outcome [3] | outcome [4] | outcome [6]
